The target of test [1] is Tumor necrosis factor receptor superfamily member 10B (Homo sapiens) (UniProt O14763). Briefly: viability loss of caspase-8 NB7 cells with TRAIL – with/without TRAIL, luminescence panel, confirmation (AID 651596). The settings on record: NB7 neuroblastoma + caspase-8, TRAIL sensitization, NB7 Caspase-8, with TRAIL, mean of runs, at 10 µM, stronger effect = higher value.
Assay in test [2]: as above
The settings on record: NB7 neuroblastoma + caspase-8, without TRAIL, NB7 Caspase-8, without TRAIL, mean of runs, at 10 µM.

For test [3], the target named is Tumor necrosis factor receptor superfamily member 10B (Homo sapiens) (UniProt O14763). In words: compound enhancement of TRAIL-induced cell killing – NB7 cells plus caspase-8, luminescence, panel, dose response (AID 652002). The settings on record: NB7 neuroblastoma +caspase-8, TRAIL sensitization, luminescence viability, NB7+Caspase-8, with TRAIL, run 1; at 12.5 µM (top of the series).

For test [4] the target is unchanged. The description is as above. The settings on record: NB7 neuroblastoma +caspase-8, TRAIL sensitization, luminescence viability, NB7+Caspase-8, with TRAIL, run 2; at 12.5 µM (top of the series).
Assay in test [5]: as above
The settings on record: NB7 neuroblastoma +caspase-8, no TRAIL, compound-alone cytotoxicity counter-screen, luminescence viability, NB7+Caspase-8, run 1; at 12.5 µM (top of the series) unless noted.

Assay in test [6]: as above
The settings on record: NB7 neuroblastoma +caspase-8, no TRAIL, compound-alone cytotoxicity counter-screen, luminescence viability, NB7+Caspase-8, run 2; at 12.5 µM (top of the series) unless noted. For orientation: The purpose of a counterscreen is to sort out artefacts and off-target activity.

The target of test [7] is 72 kDa type IV collagenase (Homo sapiens) (UniProt P08253). Briefly: human MMP-2 inhibitors, single-point check – biochemical, fluorescence, single concentration, counter-screen for CSN deneddylation inhibitor project, confirmation (AID 720655;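 active = corrected plate-normalized z-score of 5 or more, or -5 or less, or inhibition of 15% or more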;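 note: plate controls were DMSO wells with enzyme for no effect and buffer wells lacking MMP-2 for full effect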). The settings on record: recombinant MMP-2, FRET substrate fluorescence, 60 min; at 16.6 µM.
Sequence of 72 kDa type IV collagenase (Homo sapiens) (P08253 whole entry, looked up): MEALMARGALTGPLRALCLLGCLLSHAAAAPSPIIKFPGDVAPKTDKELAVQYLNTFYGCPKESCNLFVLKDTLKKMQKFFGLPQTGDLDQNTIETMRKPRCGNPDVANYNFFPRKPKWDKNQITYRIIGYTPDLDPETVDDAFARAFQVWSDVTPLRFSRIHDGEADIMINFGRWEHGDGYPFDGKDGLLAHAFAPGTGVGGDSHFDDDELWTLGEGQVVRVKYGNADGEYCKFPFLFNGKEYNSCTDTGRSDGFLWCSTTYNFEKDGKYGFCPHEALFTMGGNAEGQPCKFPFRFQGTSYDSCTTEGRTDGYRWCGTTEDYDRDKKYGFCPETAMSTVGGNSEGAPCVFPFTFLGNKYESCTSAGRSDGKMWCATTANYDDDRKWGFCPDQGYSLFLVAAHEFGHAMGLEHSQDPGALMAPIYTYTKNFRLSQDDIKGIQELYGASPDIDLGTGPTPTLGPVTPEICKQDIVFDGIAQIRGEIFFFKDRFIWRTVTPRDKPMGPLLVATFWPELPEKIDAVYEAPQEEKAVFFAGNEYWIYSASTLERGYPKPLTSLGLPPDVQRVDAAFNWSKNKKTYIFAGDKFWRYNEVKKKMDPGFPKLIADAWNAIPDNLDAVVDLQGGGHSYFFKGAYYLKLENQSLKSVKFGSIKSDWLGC
A further test addresses Prothrombin (Bos taurus) (UniProt P00735). Briefly: thrombin cleavage blockers, FP readout – biochemical, fluorescence polarization, single concentration, counter-screen for CSN deneddylation inhibitor project, confirmation (AID 720656;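 active = inhibition at or above a set limit, with a fluorescence interference ratio between 0.5 and a set maximum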). The settings on record: bovine thrombin cleavage of Ub4-pepOG, at 16.6 µM, stronger effect = higher value. In general terms: Fluorescence polarisation rises when a labelled molecule tumbles more slowly, as on binding a larger partner.

For test [8], the target named is COP9 signalosome complex subunit 5 (Homo sapiens) (UniProt Q92905). Briefly: blockers of CSN-driven cullin deneddylation – biochemical, fluorescence polarization, single concentration, SCF-Nedd8OG substrate, confirmation (AID 720654; in the data active = inhibition above about 50%;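 note: 0% = DMSO with enzyme and 100% = no enzyme wells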). The settings on record: Csn5 deneddylation of SCF-Nedd8OG, 90 min, at 16.6 µM, stronger effect = higher value.
Sequence of COP9 signalosome complex subunit 5 (Homo sapiens) (Q92905 whole entry, looked up, one chain of several): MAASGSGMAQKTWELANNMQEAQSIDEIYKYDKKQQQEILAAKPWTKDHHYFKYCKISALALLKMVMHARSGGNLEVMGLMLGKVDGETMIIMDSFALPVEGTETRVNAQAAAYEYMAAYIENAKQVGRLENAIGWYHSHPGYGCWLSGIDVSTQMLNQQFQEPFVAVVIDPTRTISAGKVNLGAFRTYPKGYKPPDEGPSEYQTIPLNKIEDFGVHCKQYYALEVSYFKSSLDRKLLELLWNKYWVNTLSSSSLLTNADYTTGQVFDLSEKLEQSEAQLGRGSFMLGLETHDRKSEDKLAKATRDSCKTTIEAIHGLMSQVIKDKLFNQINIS

Results on 10 compounds are retold here after PubChem BioAssay.

As usually defined, the inhibition is the relative decrease from the control value, in per cent.

Each structure is given as a SMILES string. The list shows a part of the results. The source made the active and inactive calls. Cut-off read from the data, not from the text of the source, unless noted: active = activity above about 50%; inactive = the rest.

Sequence of Tumor necrosis factor receptor superfamily member 10B (Homo sapiens) (O14763 whole entry, looked up): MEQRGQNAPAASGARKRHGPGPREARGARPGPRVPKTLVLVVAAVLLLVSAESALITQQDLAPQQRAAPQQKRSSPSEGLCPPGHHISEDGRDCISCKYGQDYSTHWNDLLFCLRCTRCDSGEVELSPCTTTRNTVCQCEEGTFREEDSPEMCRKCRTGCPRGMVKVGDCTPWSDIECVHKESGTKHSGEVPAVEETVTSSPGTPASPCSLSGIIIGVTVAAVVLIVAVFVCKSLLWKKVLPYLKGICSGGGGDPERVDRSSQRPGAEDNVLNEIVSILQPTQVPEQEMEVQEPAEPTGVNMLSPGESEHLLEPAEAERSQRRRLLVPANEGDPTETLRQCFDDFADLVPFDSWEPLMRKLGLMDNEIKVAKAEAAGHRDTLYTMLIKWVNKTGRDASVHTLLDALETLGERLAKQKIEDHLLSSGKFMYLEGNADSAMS
Sequence of Prothrombin (Bos taurus) (P00735 whole entry, looked up): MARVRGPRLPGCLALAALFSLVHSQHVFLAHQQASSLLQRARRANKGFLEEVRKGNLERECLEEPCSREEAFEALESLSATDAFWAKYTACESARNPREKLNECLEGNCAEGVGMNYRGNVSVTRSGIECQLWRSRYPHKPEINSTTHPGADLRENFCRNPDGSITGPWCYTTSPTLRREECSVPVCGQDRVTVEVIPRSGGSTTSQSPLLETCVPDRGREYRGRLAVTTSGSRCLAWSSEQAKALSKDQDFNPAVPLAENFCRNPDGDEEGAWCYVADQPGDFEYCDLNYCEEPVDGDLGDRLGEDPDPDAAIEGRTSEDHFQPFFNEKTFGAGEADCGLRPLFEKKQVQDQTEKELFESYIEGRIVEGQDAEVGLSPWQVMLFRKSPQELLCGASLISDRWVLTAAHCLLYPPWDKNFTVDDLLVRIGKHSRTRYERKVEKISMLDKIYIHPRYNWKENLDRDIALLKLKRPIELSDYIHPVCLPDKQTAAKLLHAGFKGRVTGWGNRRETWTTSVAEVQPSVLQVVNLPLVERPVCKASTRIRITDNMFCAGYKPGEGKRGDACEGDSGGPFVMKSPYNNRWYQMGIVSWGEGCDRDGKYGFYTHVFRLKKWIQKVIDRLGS

Regarding `COc1ccc(NS(=O)(=O)c2cccc(C(=O)N/N=C/c3c(F)c(F)c(F)c(F)c3F)c2)cc1`, the values for the activity in test [1] and in [2] were 77.2% and 47.5%, respectively. In addition, the activity, % sensitization in test [3] is 7.56%; in test [4] it was 35.1%; in test [5] it was -2.02%; in test [6], 41.3%.
Turning to `COCCNc1c(-c2cc3ccc(C)c(C)c3[nH]c2=O)nc2ccccn12`, the values for the activity in test [1] and in test [2] were 64.9% and 47.6%, respectively. The activity, % sensitization in test [3] is 60.1%; in [4] it was 54.8%; in test [5] it was -1.27%; in test [6], 53.5%.
Regarding `Cc1ccc(-c2nn(-c3ccccc3)cc2/C=C2\SC(=S)N(CCCCCC(=O)O)C2=O)o1`, the values for the inhibition (in test [7]; with Prothrombin (Bos taurus)) were -170% (active) and -24.4% (inactive), respectively.
`Cc1nc(Cl)c2oc3ccccc3c2n1`: the activity in test [1] stood at 84%; in test [2], 31.1%. The activity, % sensitization was -4.95% in test [3], -0.917% in test [4], -7.33% in [5] and -8.16% in [6].
As to `CC(=O)c1ccc(NC(=O)Nc2cccnc2)cc1`, the activity turned out to be 52.1% in [1] and 45% in test [2]. The activity, % sensitization was found to be 32.2% in test [3], 44.9% in test [4], 35.1% in test [5] and 43.9% in [6].
As for `CCOc1ccc(NC(=O)Nc2cccs2)cc1`, the figures for the activity in [1] and in [2] were 63.8% and 46.8%, respectively. Also, the activity, % sensitization is 36.3% in test [3], 52.3% in [4], 40.7% in [5] and 47.8% in test [6].
With `O=C1Cc2c(-c3ccccc3)cc(-c3cccc(Cl)c3)nc2-c2ccccc2N1`, the activity in test [1] was 52.9%; in test [2], 39.5%. In addition, the activity, % sensitization in [3] was -1.76%; in test [4], -0.0597%; in [5], -14.1%; in test [6], -20.4%.
For the compound `Cc1ccc(C(=O)O)cc1-c1ccc(/C=C2\SC(=O)N(CC(=O)Nc3ccc4c(c3)OCO4)C2=O)o1`, the inhibition is 155% (active) in test [8], -3.01% (inactive) in [7] and 7.47% (inactive) in the test with Prothrombin (Bos taurus).
In the case of `CN(C)CCCN(C(=O)c1ccc(C(=O)c2ccccc2)cc1)c1nc2ccc(F)cc2s1`, the figures for the activity in test [1] and in test [2] were 64.6% and 34.9%, respectively. Besides, the activity, % sensitization amounted to 12.1% in test [3], 3.85% in test [4], 0.995% in [5] and 25.8% in test [6].
On to `COc1cc(SC#N)ccc1N=Cc1c(C)[nH]n(-c2ccc(Cl)cc2)c1=O`, for which the results for the activity in test [1] and in test [2] were 66.9% and 41.2%, respectively. Besides, the activity, % sensitization is -29.2% in test [3], -11.6% in test [4], -15.4% in test [5] and -20.1% in [6].
